# Screening data from PubChem BioAssay.
# Many of the other results were omitted from the sample, so hits are more common in it than they were.
# AMPAR-TARP mod: modulates AMPAR-stargazin complexes | O88602+P19491 | HEK293 GluA2+stargazin, membrane potential dye (FDSS), glutamate EC50; hits were called plate by plate, in both directions | calls only at 30 µM | 40,000 tested, 3.5% active | AID 1259245;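 active = any of four per-well response measures lying three or more SD from its plate-wide compound average, in either direction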
# Target sequence (O88602 whole entry, looked up): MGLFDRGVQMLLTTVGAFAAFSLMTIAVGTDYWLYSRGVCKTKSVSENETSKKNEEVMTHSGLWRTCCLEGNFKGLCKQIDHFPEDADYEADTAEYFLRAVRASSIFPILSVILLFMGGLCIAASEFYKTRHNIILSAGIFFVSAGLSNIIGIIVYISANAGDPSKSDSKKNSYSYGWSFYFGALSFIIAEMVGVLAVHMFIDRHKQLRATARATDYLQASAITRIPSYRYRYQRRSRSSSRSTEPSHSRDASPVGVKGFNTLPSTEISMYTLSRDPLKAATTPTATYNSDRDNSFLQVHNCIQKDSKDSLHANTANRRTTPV
# Target sequence (P19491 whole entry, looked up): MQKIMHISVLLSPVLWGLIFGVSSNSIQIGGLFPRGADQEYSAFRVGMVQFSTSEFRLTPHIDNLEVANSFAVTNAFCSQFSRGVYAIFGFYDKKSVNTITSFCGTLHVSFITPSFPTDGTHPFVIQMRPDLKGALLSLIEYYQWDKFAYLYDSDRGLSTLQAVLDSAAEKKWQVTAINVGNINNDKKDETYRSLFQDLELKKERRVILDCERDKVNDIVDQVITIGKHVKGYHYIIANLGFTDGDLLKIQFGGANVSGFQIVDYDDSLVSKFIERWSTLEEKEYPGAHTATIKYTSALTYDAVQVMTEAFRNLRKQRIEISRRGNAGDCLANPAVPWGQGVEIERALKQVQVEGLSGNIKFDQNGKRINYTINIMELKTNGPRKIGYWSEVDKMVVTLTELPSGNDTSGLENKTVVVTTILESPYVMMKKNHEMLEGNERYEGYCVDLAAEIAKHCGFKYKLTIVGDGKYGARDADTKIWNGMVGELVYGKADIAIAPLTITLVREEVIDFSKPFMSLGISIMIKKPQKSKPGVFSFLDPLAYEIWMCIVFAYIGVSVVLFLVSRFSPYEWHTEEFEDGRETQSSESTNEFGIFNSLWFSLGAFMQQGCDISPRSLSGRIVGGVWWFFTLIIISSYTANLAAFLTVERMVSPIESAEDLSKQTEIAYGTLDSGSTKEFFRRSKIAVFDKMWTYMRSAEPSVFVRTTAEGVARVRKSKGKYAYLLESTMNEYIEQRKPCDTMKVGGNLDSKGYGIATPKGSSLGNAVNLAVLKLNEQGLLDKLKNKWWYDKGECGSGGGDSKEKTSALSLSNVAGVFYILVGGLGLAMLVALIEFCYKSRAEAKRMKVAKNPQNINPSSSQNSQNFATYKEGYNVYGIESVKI
# GIRK2 activator: GIRK2 channel activators by thallium flux | P48051 | HEK293 GIRK2/NPY4 cells, thallium flux fluorescence | activation (% efficacy), % for hits at 37.5 µM | 34,000 tested, under 10 active | AID 1259324;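 active = primary screen hit, no activity in plain HEK293 cells, and in GIRK2-only cells above 5% efficacy rising with concentration; inactive = the rest, including fluorescent compounds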;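 also: efficacy is normalized control-subtracted fluorescence 15 s after thallium addition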
# Starred values were filed as active, the others as inactive; i = inactive; . = no result given; + = active, no number.
SMILES,AMPAR-TARP mod,GIRK2 activator
Cc1nnsc1C(=O)N1CCC(CNC(=O)C2(c3ccccc3)CCOCC2)CC1,i,i
CCOc1ccc(-n2nnnc2SCC(=O)NC(C)C)cc1,i,i
COc1ccc(C(=O)CSc2ccnc3c2c(=O)n(C)c(=O)n3C)cc1,i,i
Cc1ccc(Nc2ccc(NC(=O)c3ccc4c(c3)OCO4)cc2)nn1,i,i
c1csc(-c2noc(CSc3ccc(-c4ccc5c(c4)OCO5)nn3)n2)c1,i,i
CSc1ccccc1C(=O)N1CCC(c2cccs2)CC1,+,i
C=C(C)CN1CCN(c2cc(C)nc3c4c(C)cc(C)nc4nn23)CC1,+,i
CCOCCn1c(=O)c2c(nc(-n3nc(C)cc3C)n2Cc2ccc(F)cc2)n(C)c1=O,i,i
Cn1c(CSc2nc(N)cc(N)n2)nnc1SCC(=O)NC1CCCCC1,i,.
COc1ccc(C(CNC(=O)c2cc(OC)cc(OC)c2)N2CCOCC2)cc1 (stereo unspecified),i,.
Cc1ccc(C)c(N2CCN(c3ccc(S(=O)(=O)c4ccccc4)nn3)CC2)c1,+,i
COc1ccc(-c2ccc(=O)n(CCNS(=O)(=O)c3cc(F)ccc3F)n2)cc1,i,.
O=c1c2sc3cccc(F)c3c2nc2n1CC(NCc1ccccc1)OC2 (stereo unspecified),.,i
CSc1ccc(CNC(=O)c2ccc3c(=O)n4c(nc3c2)SCCC4)cc1,i,.
S=C(Nc1ccccc1)N1CC=C(c2ccccc2)CC1,i,.
O=C(Nc1ccc(I)cc1C(=O)N1CCCC1)c1cccc2ccccc12,i,.
O=C(NCC1CCN(C(=O)c2cc3ccccc3o2)CC1)c1ccc(Cl)s1,+,i
CSc1nn(CC(=O)Nc2ccc(Cl)cc2)c(N)c1S(=O)(=O)c1ccccc1,+,.
Cc1ccc(NC(=O)Cn2c(=O)n(C3CC3)c(=O)c3nscc32)c(C)c1,i,i
CCOc1ccc(-n2nnnc2SC(C)C(=O)Nc2cc(C)on2)cc1 (stereo unspecified),+,.
O=C(Cc1cccc(F)c1)NC1(c2nc(-c3ccsc3)no2)CCCCC1,i,i
CNC(=O)/C(C#N)=C1\SC(Cc2ccc(OC)cc2)C(=O)N1c1cccc(OC)c1 (stereo unspecified),i,i
O=C(NCCC1=CCCCC1)C(=O)NCC1CCN(S(=O)(=O)c2cccnc2)CC1,i,i
C=CCNC(=O)C(=O)NCC1OCCCN1S(=O)(=O)c1ccc(OC)c(OC)c1 (stereo unspecified),i,.
Cc1cc(C(C)(C)C)cc(S(=O)(=O)Nc2c(C)n(C)n(-c3ccccc3)c2=O)c1C,+,.
SMILES,AMPAR-TARP mod,GIRK2 activator
CCCN1C(=O)/C(=C/c2ccc(N3CCCC3)cc2)NC1=S,+,.
O=C(O)c1ccc(/C=C/C(=O)c2ccco2)cc1,+,.
O=c1nc(SCc2ccccc2Cl)c2c(n1CCO)CCC2,i,i
O=S(=O)(NCC(O)(c1ccccc1)C(F)(F)F)c1ccccc1Cl (stereo unspecified),i,i
O=C(/C=C/c1ccc2c(c1)OCO2)NCC1CCN(C(=O)c2cc3ccccc3o2)CC1,+,i
O=C(c1cccs1)N1CCN(c2cc(N3CCCC3)ncn2)CC1,+,i
O=C(Nc1nc2c(s1)CSc1ccccc1-2)c1cc2ccccc2o1,+,.
COC(=O)CN(CCc1ccccc1)Cc1nc2c(c(=O)n(C)c(=O)n2C)n1CC(=O)OC,i,i
COc1ccc(CCNC(=O)Nc2ccc(N3CCCS3(=O)=O)cc2)cc1,i,i
COc1ccc(S(=O)(=O)NCC(O)c2ccc(C(F)(F)F)cc2)cc1Cl (stereo unspecified),+,.
CSc1nc2ccc3nc(Nc4nc5c(S(C)(=O)=O)cccc5s4)sc3c2s1,.,i
COc1ccc(F)cc1S(=O)(=O)NCC1CCN(C(=O)NC(C)(C)C)CC1,i,i
CC(C)(C)N1CC(c2nc3ccccc3n2CCOc2ccccc2)CC1=O (stereo unspecified),i,.
COc1cc([N+](=O)[O-])ccc1NC(=O)c1ccc(=O)n(Cc2ccccc2)c1,+,i
COc1ccc(-c2cc(CC(=O)N3CCc4ccccc4C3)no2)cc1OC,i,i
COc1c(C)cc(S(=O)(=O)NCC(c2ccsc2)N2CCc3ccccc3C2)cc1C (stereo unspecified),i,i
COc1ccc2c(C)c(-c3ccc(Br)cc3)c(=O)oc2c1,i,.
O=C(NCC(c1ccco1)N1CCOCC1)NC1CCCCC1 (stereo unspecified),i,i
CCOc1ccc(-c2nnc(NC(=O)CC)o2)cc1OCC,+,i
O=C(NCC1CCN(C(=O)c2ccccc2F)CC1)c1ccc(Br)o1,i,i
CCOc1ccc(-n2nnnc2SC(C)C(=O)Nc2ccccc2C)cc1 (stereo unspecified),i,.
O=C(c1cccs1)N(C(=O)N1CCCCC1)c1ccc(Cl)cc1,+,.
COC(=O)N1CCC(CNC(=O)/C=C/c2cccs2)CC1,i,i
Cc1cc(C)n(-c2nc3c(c(=O)n2CC(=O)N(C)c2ccccc2)CCC3)n1,i,i
Cc1ccc(C(C)C)c(OCCCn2c(CCCO)nc3ccccc32)c1,i,i
SMILES,AMPAR-TARP mod,GIRK2 activator
COc1ccc(C(=O)N2CCN(c3ncnc4c3nnn4-c3ccc(C)cc3)CC2)cc1OC,i,.
CCCCOc1ccc(C(=O)Nc2nnc(-c3ccc(OC)c(OC)c3)o2)cc1,i,i
COc1cc(S(=O)(=O)Nc2ccc(-c3cn4cccc(C)c4n3)cc2)c(OC)cc1C,+,.
CCS(=O)(=O)NCC1CCN(C(=O)Nc2ccc(F)cc2)CC1,.,i
COc1ccc(CCNC(=O)Nc2ccc3c(c2)N(S(=O)(=O)c2ccccc2)CCC3)cc1,+,.
CC1(C)CC2CC(C)(CN2Cc2c(O)ccc3ccccc23)C1 (stereo unspecified),+,.
O=C1/C(=C/c2ccc(Cl)c(Cl)c2)Oc2cc(O)ccc21,i,.
COC(=O)c1ccccc1NC(=O)CC1Nc2cccc3cccc(c23)NC1=O (stereo unspecified),i,.
COc1cc(/C=C2\SC(=S)N(c3cccc(C)c3C)C2=O)ccc1O,+,.
COCC(C)(O)CNC(=O)c1cc(C)cs1 (stereo unspecified),i,i
Cn1c(=O)c(C(=O)Nc2ccc(S(N)(=O)=O)cc2)cc2cccnc21,+,i
CCOc1ccc(NC(=O)N2CCC3(CC2)NC(=O)N(CCc2ccccc2)C3=O)cc1,i,i
COc1ccc(C(CNC(=O)C(=O)Nc2ccccc2[N+](=O)[O-])N2CCOCC2)cc1 (stereo unspecified),.,i
O=C(Nc1cccc(N2CCCC2=O)c1)c1cc(Br)ccc1Cl,i,i
CC(C)n1c(=O)c2nscc2n(CC(=O)Nc2ccc3c(c2)OCCO3)c1=O,i,i
c1ccc2c(N3CCOCC3)nnc(N3CCOCC3)c2c1,i,i
COc1ccc(CCS(=O)(=O)NCC2CCN(c3ncccn3)CC2)cc1,i,i
N#Cc1ccccc1Cn1cc(-c2nc(-c3cnccn3)no2)ccc1=O,+,i
Cn1c(=O)c2cc(C(=O)NCCCN3CCCC3=O)sc2n(C)c1=O,+,i
COc1ccc(-n2nnc3c(N4CCN(C(=O)c5ccccc5C(F)(F)F)CC4)ncnc32)cc1,i,.
